# Source: PubChem BioAssay AID1159580 (chemical genetic matrix, 2015)
# Where “and” joins values, the source holds several entries; their conditions need not be identical. Identical values can stand only once. About 2,000 (36%) of roughly 5,500 compounds were called active. About 18% were inconclusive and are not listed. The list shows a part of the results. Unmarked numbers belong to inactive results. Cut-off read from the data, not from the text of the source: active = normalized growth mostly below about 0.91 (no sharp cut-off); inconclusive = no clear call, values can overlap the other calls; inactive = mostly above about 0.92.
# Test: chemical genetic growth profiling, strain panel (AID 1159580);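 note: tested at 20 µM; growth read once vehicle control cultures reached saturation at 30 °C; 1 = growth at the plate median or of vehicle wells; lower values mean less growth of the strain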
# Settings: S. cerevisiae deletion strains, growth OD
smiles,measurement,setting,value
CCCOc1ccc2nc(NC(=O)OC)[nH]c2c1,normalized growth,"locus YAL021C, strain ccr4, hits give low values",1.03
same,normalized growth,"locus YAL026C, strain drs2, hits give low values",1.02
same,normalized growth,"locus YAL030W, strain snc1, hits give low values",1.02
same,normalized growth,"locus YBL061C, strain skt5, hits give low values",1.01
same,normalized growth,"locus YBR009C, strain hhf1, hits give low values",1.01
same,normalized growth,"locus YBR021W, strain FUR4, hits give low values",1.01
same,normalized growth,"locus YBR023C, strain chs3, hits give low values",1.02
same,normalized growth,"locus YBR171W, strain sec66, hits give low values",1.02
same,normalized growth,"locus YBR229C, strain ROT2, hits give low values",0.992
same,normalized growth,"locus YBR231C, strain swc5, hits give low values",1.01
same,normalized growth,"locus YBR279W, strain paf1, hits give low values",1.02
same,normalized growth,"locus YCL011C, strain gbp2, hits give low values",1.01
same,normalized growth,"locus YCL016C, strain dcc1, hits give low values",1.02
same,normalized growth,"locus YCL029C, strain bik1, hits give low values",0.974
same,normalized growth,"locus YCL061C, strain MRC1, hits give low values",1.01
same,normalized growth,"locus YCL069W, strain vba3, hits give low values",1.02
same,normalized growth,"locus YCR088W, strain abp1, hits give low values",1.02
same,normalized growth,"locus YDL005C, strain med2, hits give low values",1.02
same,normalized growth,"locus YDL035C, strain GPR1, hits give low values",1.01
same,normalized growth,"locus YDL040C, strain nat1, hits give low values",1.02
same,normalized growth,"locus YDL074C, strain BRE1, hits give low values",1.02
same,normalized growth,"locus YDL101C, strain DUN1, hits give low values",0.997
same,normalized growth,"locus YDL134C, strain PPH21, hits give low values",0.982
same,normalized growth,"locus YDL185W, strain tfp1, hits give low values",0.976
same,normalized growth,"locus YDL192W, strain arf1, hits give low values",0.97
same,normalized growth,"locus YDR001C, strain nth1, hits give low values",1.02
same,normalized growth,"locus YDR069C, strain doa4, hits give low values",1.01
same,normalized growth,"locus YDR101C, strain arx1, hits give low values",1.01
same,normalized growth,"locus YDR137W, strain rgp1, hits give low values",0.951
same,normalized growth,"locus YDR150W, strain NUM1, hits give low values",0.996
same,normalized growth,"locus YDR159W, strain sac3, hits give low values",1.01
same,normalized growth,"locus YDR162C, strain NBP2, hits give low values",0.983
same,normalized growth,"locus YDR195W, strain ref2",1.04
same,normalized growth,"locus YDR297W, strain sur2, hits give low values",1.02
same,normalized growth,"locus YDR318W, strain mcm21, hits give low values",0.977
same,normalized growth,"locus YDR334W, strain swr1, hits give low values",1.01
same,normalized growth,"locus YDR335W, strain msn5, hits give low values",1.02
same,normalized growth,"locus YDR388W, hits give low values",0.981
same,normalized growth,"locus YDR392W, strain spt3, hits give low values",0.99
same,normalized growth,"locus YDR502C, strain sam2, hits give low values",0.983
same,normalized growth,"locus YEL003W, strain gim4, hits give low values",0.841 (active)
same,normalized growth,"locus YEL037C, strain rad23, hits give low values",1.01
same,normalized growth,"locus YEL061C, strain CIN8 (second series), hits give low values",1.02
same,normalized growth,"locus YEL061C, strain CIN8, hits give low values",0.999
same,normalized growth,"locus YER015W, strain faa2, hits give low values",1
same,normalized growth,"locus YER016W, strain bim1, hits give low values",1.02
same,normalized growth,"locus YER110C, hits give low values",0.968
same,normalized growth,"locus YER111C, strain swi4, hits give low values",1.01
same,normalized growth,"locus YER155C, strain BEM2 (second series), hits give low values",1.02
same,normalized growth,"locus YER155C, strain BEM2, hits give low values",0.992
same,normalized growth,"locus YER167W, strain BCK2, hits give low values",0.988
same,normalized growth,"locus YFR010W, strain ubp6, hits give low values",1.02
same,normalized growth,"locus YGL078C, strain dbp3, hits give low values",0.982
same,normalized growth,"locus YGL086W, strain mad1, hits give low values",0.989
same,normalized growth,"locus YGL167C, strain pmr1, hits give low values",1.01
same,normalized growth,"locus YGL173C, strain kem1, hits give low values",1.02
same,normalized growth,"locus YGL227W, strain vid30, hits give low values",1.02
same,normalized growth,"locus YGL240W, strain doc1, hits give low values",1
same,normalized growth,"locus YGL248W, strain PDE1, hits give low values",0.986
same,normalized growth,"locus YGL253W, strain hxk2, hits give low values",1.01
same,normalized growth,"locus YGR078C, strain PAC10, hits give low values",0.856
same,normalized growth,"locus YGR135W, strain pre9, hits give low values",0.953
same,normalized growth,"locus YGR229C, strain SMI1, hits give low values",0.983
same,normalized growth,"locus YGR252W, strain gcn5, hits give low values",0.956
same,normalized growth,"locus YHR013C, strain ard1, hits give low values",1.01
same,normalized growth,"locus YHR027C, strain rpn1, hits give low values",1.01
same,normalized growth,"locus YHR030C, strain SLT2, hits give low values",0.988 and 1.02
same,normalized growth,"locus YHR079C, strain IRE1 (second series), hits give low values",0.986
same,normalized growth,"locus YHR079C, strain IRE1, hits give low values",1.02
same,normalized growth,"locus YHR094C, strain hxt1, hits give low values",0.982
same,normalized growth,"locus YHR129C, strain ARP1, hits give low values",0.989
same,normalized growth,"locus YHR142W, strain chs7, hits give low values",1.03
same,normalized growth,"locus YHR200W, strain rpn10, hits give low values",0.98
same,normalized growth,"locus YIL066C, strain RNR3, hits give low values",0.996
same,normalized growth,"locus YIL073C, strain SPO22, hits give low values",0.964
same,normalized growth,"locus YIL125W, strain kgd1, hits give low values",0.993
same,normalized growth,"locus YIR030C, strain dcg1, hits give low values",0.983
same,normalized growth,"locus YJL092W, strain hpr5, hits give low values",1.01
same,normalized growth,"locus YJL095W, strain BCK1 (second series), hits give low values",1.02
same,normalized growth,"locus YJL095W, strain BCK1, hits give low values",1.01 and 1.06
same,normalized growth,"locus YJL115W, strain asf1, hits give low values",1
same,normalized growth,"locus YJL129C, strain trk1, hits give low values",1.03
same,normalized growth,"locus YJL134W, strain LCB3, hits give low values",0.995
same,normalized growth,"locus YJL154C, strain vps35, hits give low values",1.02
same,normalized growth,"locus YJL164C, strain tpk1, hits give low values",1.02
same,normalized growth,"locus YJL166W, strain qcr8, hits give low values",1.02
same,normalized growth,"locus YJL168C, strain set2, hits give low values",0.994
same,normalized growth,"locus YJL187C, strain SWE1 (second series), hits give low values",1.01
same,normalized growth,"locus YJL187C, strain SWE1, hits give low values",1.01
same,normalized growth,"locus YJR043C, strain POL32, hits give low values",0.991
same,normalized growth,"locus YJR066W, strain TOR1, hits give low values",0.94
